From PubChem BioAssay
TcdB GH inh – inhibitors of Clostridioides difficile toxin B glycohydrolase. P18177. TcdB glycohydrolase enzymatic assay, plate reader. inhibition, % at 9.99 µM. 350,000 compounds, 0.24% hits. AID 652162; in the data active = inhibition above about 10%
PfHsp40 yeast – rescue of PfHsp40-mediated yeast toxicity; S. cerevisiae expressing PfHsp40, growth rescue, ATP luminescence; growth rescue, % at 12.5 µM; 340,000 compounds, 0.68% hits; AID 504582; in the data active = growth rescue above about 28%, passing the limit was not always enough; inconclusive = no clear call, values can overlap the other calls;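 also: yeast W303a lacking pdr1 and pdr3 grown in galactose medium; growth measured after three days at 30 °C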
PrP UTR inh – suppresses PrP 5' UTR mRNA reporter expression. cell-based PrP 5' UTR mRNA reporter, plate reader. inhibition, % (concentration not given with the values). 340,000 compounds, 0.35% hits. AID 488862; in the data active = inhibition above about 52%; also: 0 = median of the neutral control wells
FadD28 binding – M. tuberculosis FadD28 bisubstrate binding inhibition; FadD28 bisubstrate probe binding, fluorescence polarization; inhibition, % at 12.5 µM; 360,000 compounds, 0.22% hits; AID 588549; in the data active = inhibition above about 8.5%, passing the limit was not always enough; inconclusive = no clear call, values can overlap the other calls
Mtb BioA inh – blocks M. tuberculosis BioA enzyme activity | purified M. tuberculosis BioA enzyme, plate reader | inhibition, % at 9.99 µM | 360,000 compounds, 0.096% hits | AID 602481; in the data active = inhibition above about 40%; inconclusive = no clear call, values can overlap the other calls
Starred values were filed as active, the others as inactive; u = inconclusive; x = not tested or not shown; ! = not confirmed by another sample. Only some compounds are listed: those with a hit (about 1.1% of all), similar ones and a draw of the others.

SMILES	TcdB GH inh	PfHsp40 yeast	PrP UTR inh	FadD28 binding	Mtb BioA inh
O=C(O)c1ccccc1NC(=O)N1C[C@H]2C[C@@H](C1)c1cccc(=O)n1C2	15*	0	44	-2	0
Cn1nc([N+](=O)[O-])c(C(C#N)c2nc3ccccc3n2C)c(Cl)c1=O (centres undefined)	x	-2	-11	12*	x
CC(Sc1ccc(Cl)cc1)C(=O)NCC(c1ccco1)N1CCCCC1 (centres undefined)	-2	35*	-17	-1	4
Cc1ccc(N(CC(=O)NCc2cccs2)S(=O)(=O)c2cccs2)cc1	x	-1	8	1	-3
CCCNC(=O)N1[C@H](CO)[C@@H](c2ccccc2-c2ccccc2)[C@@H]1C#N	0	x	x	x	x
CCCn1nc(NC(=O)c2cccs2)c2cc3cc(C)ccc3nc21	-2	48*	-15	-6	1
Cc1ccc(NC(=O)C2OCCc3ccccc32)cc1C (centres undefined)	11*	0	-61	-3	-1
O=C(O)c1ccc2c(c1)C1C=CCC1C(c1ccncc1)N2 (centres undefined)	1	-1	-10	0	0
CC(C)(C)[S@@](=O)N1Cc2cc(C(=O)N3CCCCC3)nc(-c3cccc(-c4ccccc4F)c3)c2[C@H]1CCO	0	x	x	x	1
CNC(=O)N(O)C1N(/N=C/c2ccc(SC)cc2)C(=S)SC1(C)C (centres undefined)	10*	0	-21	0	-1
O=c1c2ccccc2nc(/C=C/c2ccc(O)cc2)n1-c1ccccc1O	12*	0	-20	-4	-1
COc1cc2c(cc1OC)/C(=C/C(=O)c1ccccc1)NCC2	-2	41*	3	1	3
Cc1ccc(-n2c3nc(=O)n(C)c(=O)c-3cc3ccccc32)cc1	1	x	x	-1	4
O=C(N[C@@H]1CC[C@H](CCNC(=O)C2CCCCC2)O[C@H]1CO)c1ccccn1	-3	x	x	x	0
CC1=CC(C)(C)N(S(=O)(=O)c2ccc(F)cc2)c2ccccc21	2	1	-24	-3	0
CCOc1ccccc1N1CCN(C2=C(NS(=O)(=O)c3cccs3)C(=O)c3ccccc3C2=O)CC1	x	2	-18	14*	-3
O=C(/C=C/c1ccccc1)NC(=S)NNC(=O)c1ccco1	x	35*	5	1	1
CN(C)C(=O)C[C@@H]1C[C@H]2c3cc(NC(=O)C4CCC4)ccc3O[C@H]2[C@H](CO)O1	-1	x	x	x	-1
C[C@@H](NC(=O)[C@H]1[C@H](CO)[C@H]2Cn3c(ccc(-c4ccccc4F)c3=O)[C@@H]1N2C)c1ccccc1	1	x	x	x	0
CN(c1ccccc1)S(=O)(=O)c1ccc(NC(=O)CC(=O)c2ccccc2)cc1	1	0	-32	25*	x
CN1C(=O)c2cc(NC(=O)NCc3ccccc3)ccc2OC[C@@H]2O[C@@H](CC(=O)O)CC[C@@H]21	0	x	x	x	-1
COc1ccc(NC(=O)N(C)C[C@@H]2OCCCC[C@@H](C)Oc3ccc(NC(=O)Nc4ccccc4)cc3C(=O)N([C@@H](C)CO)C[C@H]2C)cc1	-1	x	x	x	1
O=C(COC(=O)c1cc([N+](=O)[O-])ccc1N1CCOCC1)NCc1ccccc1	1	x	x	-1	0
O=c1oc(-c2ccc([N+](=O)[O-])cc2)nc2ccccc12	5	-2	-12	1	x
CCn1c(=S)[nH]c2c(=O)n(C)c(=O)n(C)c21	46*	-1	3	-2	0
SMILES	TcdB GH inh	PfHsp40 yeast	PrP UTR inh	FadD28 binding	Mtb BioA inh
C[C@H](CO)N1C[C@H](C)[C@@H](CN(C)C(=O)Nc2ccc(C(F)(F)F)cc2)Oc2ccc(NC(=O)C3CCCCC3)cc2C1=O	14*!	0	-12	-1	1
O=C(/C=C/c1ccccc1Cl)c1ccc(O)cc1	1	u	-30	-1	4
O=S(=O)(O)c1cccc2cccc(Nc3ccccc3)c12	-1	7	-15	81*	6
COc1ccc(NC(=O)Nc2ccc3c(c2)C(=O)N([C@@H](C)CO)C[C@@H](C)[C@@H](CN(C)S(=O)(=O)c2cccs2)OCCCC[C@H](C)O3)cc1	-1	x	x	x	1
O=C1/C(=C/c2cccnc2)SC(=NCc2ccccc2)N1Cc1ccccc1	10*	0	-8	0	x
C=CCN(CC=C)C(=S)NC(=O)c1ccc(C)c(Br)c1	x	296*	-10	-2	x
Cc1c(Cl)cccc1NC(=O)C1Cc2ccccc2CN1C(=O)c1ccccc1 (centres undefined)	11*	3	-9	-4	x
O=C(C1CCC1)N1CC[C@@H]2[C@@H](CO)Nc3ccc(C#Cc4ccc(F)cc4)cc3[C@@H]21	-1	x	x	x	x
Cc1cccc(C)c1OCC(=O)NNC(=S)NC(=O)C1CC1	-1	83*	-12	-3	-1
COc1ccc(OC)c(/C=C2\SC(=S)N(NS(=O)(=O)c3ccccc3)C2=O)c1	-1	1	-13	0	x
COc1ccc(N=C2NC(=O)/C(=C/c3ccc(O)c(OC)c3)S2)cc1	1	-1	-19	12*	x
O=C1NC(=S)N/C1=C/c1cccc([N+](=O)[O-])c1	0	61*	-21	-1	x
O=C(NCc1ccccn1)C(=O)NCC1OCCN1S(=O)(=O)c1ccc(F)cc1 (centres undefined)	3	33*	-5	2	1
Oc1ccc(/C=N/Nc2ccc(C(F)(F)F)cn2)c(O)c1	0	421*	-9	2	x
C/C(=N\Nc1ncc(Cl)cc1Cl)c1ccccn1	x	14	78*	-3	x
COc1ccccc1Oc1cn[nH]c1-c1ccc(O)cc1O	19*	3	-21	1	x
CCOc1cc(/C=N/NC(=O)c2cccnc2)ccc1OCC(N)=O	4	1	-10	-1	x
Cc1cc(NC(=O)c2ccc(C)c([N+](=O)[O-])c2)no1	0	0	-15	-1	x
CCCCCCCCCCOC(=O)Cn1c(COc2ccc(OC)cc2)[n+](C)c2ccccc21	x	383*!	-30	-27	18
C[C@@H]1CN([C@@H](C)CO)S(=O)(=O)c2ccc(-c3cccc(C#N)c3)cc2O[C@@H]1CN(C)C	0	x	x	x	-2
O=C(Nc1ccc(N2CCOCC2)c(Cl)c1)c1ccc(Cl)cc1	22*	1	-23	-1	3
CC(=O)N(c1ccccc1C)C1CCCC1	0	1	-27	-3	-1
CCSC(=O)CCCCCCCCCCCO	x	2	-1	18*	3
CCC(=O)C1=C(O)C(c2cccc(Oc3ccccc3)c2)CCC1=O (centres undefined)	0	211*	1	-4	5
C[C@H](NC(=O)C[C@@H]1C=C[C@H](NC(=O)Nc2ccc3c(c2)OCO3)[C@@H](CO)O1)c1ccccc1	-2	x	x	x	1
CSc1ccc(OCC(=O)Nc2ccc(N3CCOCC3)c(Cl)c2)cc1	0	-2	-4	0	0
